Reference: PubChem BioAssay
Activity calls are given as the source filed them.

How the values were obtained:
Albumin (Bos taurus) = Albumin (Bos taurus) (UniProt P02769); experiment: compounds binding labelled BSA control protein – biochemical, small-molecule microarray, Alexa647 label, 635/667 nm fluorescence, artefact control for SMM control protein annotation, profiling panel (AID 1118); conditions: BSA-A647 binding, fluorescence 635 nm, higher = more signal;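 also: score merges 667 nm emission intensity and signal-to-noise per printed compound spot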
[1] = probe aXIP binding to arrayed compounds – biochemical, NeuroSMM set, 635/667 nm fluorescence, primary screen (AID 1119); conditions: small-molecule microarray, higher = more signal, called active from +8 up or from −8 down;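 also: probe is the protein aXip251-270 applied at 1 µg/mL to compound-printed slides; binding of probe to printed compounds measured as 667 nm fluorescence plus signal to noise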
[2] = probe aNOTCH3 binding on compound microarray – biochemical, small-molecule microarray, 635/667 nm fluorescence, primary screen (AID 1120); conditions: higher = more signal;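 also: probe is a biotin-tagged antibody raised against NOTCH3 rather than NOTCH3 protein; score merges spot fluorescence near 667 nm with spot signal to noise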
[3] = probe aNOTCH2 binding on compound microarray – biochemical, small-molecule microarray, 635/667 nm fluorescence, primary screen (AID 1121); conditions: higher = more signal;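 also: score merges feature fluorescence read at 667 nm with its signal to noise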
[4] = biological target: Carbonic anhydrase 2 (Homo sapiens) (UniProt P00918); experiment: compounds binding carbonic anhydrase 2 – biochemical, small-molecule microarray, Alexa647-labelled CAII, profiling panel (AID 1122); conditions: CAII-A647 binding fluorescence, higher = more signal
[5] = COS7 lysate on small-molecule microarray, probe aHis, 635 nm (AID 1123); conditions: COS7 cell lysate, fluorescence, higher = more signal;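 also: z-score combines 667nm fluorescence intensity with signal-to-noise per printed compound spot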
[6] = probe aLAP1 signal on lysate-treated microarray – cell lysate, small-molecule microarray, COS7 lysate, primary screen (AID 1124); conditions: probe aLAP1, fluorescence, higher = more signal;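 also: lysate comes from COS7 cells expressing LAP1 and is applied at 0.3 µg/mL; score merges spot fluorescence near 667 nm with signal-to-noise over triplicate slides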
Sam68 (KHDRBS1) = experiment: compounds binding KHDRBS1 protein – biochemical, small-molecule microarray, 635 nm fluorescence, primary screen (AID 1125); conditions: higher = more signal;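 also: score merges 667 nm channel intensity with signal to noise over triplicate slides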
[7] = test system: Chordin-like protein 2 (CHRDL2); experiment: compounds binding chordin-like 2 – biochemical, small-molecule microarray, 635 nm fluorescence, primary screen (AID 1126); conditions: fluorescence 635 nm, higher = more signal;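 also: printed compound slides probed with Chrdl2 protein at 4 µg/mL for 1 h at 4 C; score merges 667 nm emission intensity with signal to noise over three replicate slides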
[8] = biological target: Concanavalin-A (Canavalia ensiformis) (UniProt P02866); experiment: compounds binding concanavalin A lectin – biochemical, small-molecule microarray, Alexa647 label, 635 nm, artefact control for SMM control protein annotation, primary screen (AID 1127); conditions: ConA-A647 binding fluorescence, higher = more signal;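 also: z combines 667 nm emission intensity with signal-to-noise across three replicate slides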
[9] = compounds binding Alexa647 anti-His antibody – biochemical, small-molecule microarray, 635 nm fluorescence, artefact control for SMM control protein annotation, primary screen (AID 1128); conditions: higher = more signal;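 also: score merges feature fluorescence with signal-to-noise for each printed compound spot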
[10] = test system: Human papillomavirus type 1a E7 protein (residues 1-88); experiment: HPV1a E7 small-molecule binders, primary screen, biochemical, small-molecule microarray, residues 1-88, 635 nm (AID 1129); conditions: small-molecule microarray binding, fluorescence 635 nm; higher = more signal
[11] = biological target: Focal adhesion kinase 1 (Homo sapiens) (UniProt Q05397); experiment: PTK2 protein binding on printed compound slides – biochemical, small-molecule microarray, 635/667 nm fluorescence, BSA, DTT, primary screen (AID 1130); conditions: 635 nm fluorescence, higher = more signal;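 also: composite of spot emission at 667 nm and signal to noise over triplicate slides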
[12] = test system: Fibrinogen (Alexa647-labelled); experiment: Alexa647-fibrinogen binding to printed small molecules – biochemical, small-molecule microarray, 635/667 nm fluorescence, artefact control for SMM control-protein annotation, profiling panel (AID 1131); conditions: fibrinogen-A647 binding fluorescence, higher = more signal;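 also: z-score merges 667 nm fluorescence with per-spot signal-to-noise over triplicate slides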
[13] = biological target: Follistatin (Homo sapiens) (UniProt P19883); experiment: FST protein binding to printed compounds – biochemical, small-molecule microarray, 635/667 nm fluorescence, primary screen (AID 1132); conditions: 635 nm fluorescence, higher = more signal
[14] = biological target: Fibroblast growth factor 2 (Homo sapiens) (UniProt P09038); experiment: basic fibroblast growth factor binding to printed compounds – biochemical, small-molecule microarray, 635/667 nm fluorescence, primary screen (AID 1133); conditions: FGF2, fluorescence 635/667, higher = more signal
[15] = JC-1 mitochondrial potential readout, lung cancer cells – cell-based, A549, JC-1 fluorescence, basal, 24 h, 100 nL, profiling panel (AID 1138); conditions: higher = more signal;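 also: A549 lung adenocarcinoma cells under basal conditions with no added stimulus; test concentration not given here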
Lefty1 = Lefty1 protein binding to printed compounds – biochemical, small-molecule microarray, 635/667 nm fluorescence, primary screen (AID 1139); conditions: fluorescence 635/667, higher = more signal
[16] = test system: wheat germ agglutinin (Triticum aestivum), Alexa647-labelled; experiment: Alexa647-WGA lectin binding to printed small molecules – biochemical, small-molecule microarray, 635/667 nm fluorescence, artefact control for SMM control-protein annotation, profiling panel (AID 1140); conditions: WGA-A647 binding, 635 nm fluorescence, higher = more signal;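 also: score merges 667 nm feature emission with signal to noise over triplicate slides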
[17] = biological target: Luciferin 4-monooxygenase (Photinus pyralis) (UniProt P08659); experiment: inhibition of purified Photinus pyralis luciferase – biochemical, luminescence, purified enzyme, 2006 set, primary screen (AID 1141); conditions: purified firefly luciferase, SteadyGlo luminescence, 30 min; higher = more signal, called active from +8 up or from −8 down;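 also: cell-free assay with purified firefly luciferase at 100 ng per well in PBS; test concentration not given here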
Sequence of Luciferin 4-monooxygenase (Photinus pyralis) (P08659 whole entry, looked up): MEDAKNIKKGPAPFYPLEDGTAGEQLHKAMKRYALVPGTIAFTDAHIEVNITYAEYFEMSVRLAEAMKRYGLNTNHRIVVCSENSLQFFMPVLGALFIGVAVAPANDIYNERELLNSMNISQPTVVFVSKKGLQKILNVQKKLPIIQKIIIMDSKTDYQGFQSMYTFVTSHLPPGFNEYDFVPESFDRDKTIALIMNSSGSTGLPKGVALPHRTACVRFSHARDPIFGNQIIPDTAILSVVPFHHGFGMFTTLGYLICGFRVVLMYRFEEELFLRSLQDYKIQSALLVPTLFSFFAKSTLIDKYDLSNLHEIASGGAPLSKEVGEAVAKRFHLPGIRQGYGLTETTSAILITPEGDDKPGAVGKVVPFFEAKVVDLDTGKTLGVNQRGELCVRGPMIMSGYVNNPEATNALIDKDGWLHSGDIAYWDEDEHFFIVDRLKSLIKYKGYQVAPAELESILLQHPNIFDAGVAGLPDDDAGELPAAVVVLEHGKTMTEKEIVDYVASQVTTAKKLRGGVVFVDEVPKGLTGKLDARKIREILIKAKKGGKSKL

Sequence of Follistatin (Homo sapiens) (P19883 whole entry, looked up): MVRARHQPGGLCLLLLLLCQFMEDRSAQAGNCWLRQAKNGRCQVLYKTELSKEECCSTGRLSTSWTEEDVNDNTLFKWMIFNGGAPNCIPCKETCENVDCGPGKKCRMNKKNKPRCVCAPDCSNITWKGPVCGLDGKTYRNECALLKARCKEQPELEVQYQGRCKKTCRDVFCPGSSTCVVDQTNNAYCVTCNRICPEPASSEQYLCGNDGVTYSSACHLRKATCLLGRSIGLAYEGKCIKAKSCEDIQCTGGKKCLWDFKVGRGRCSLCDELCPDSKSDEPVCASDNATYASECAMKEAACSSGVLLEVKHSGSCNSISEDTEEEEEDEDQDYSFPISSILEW
Sequence of Fibroblast growth factor 2 (Homo sapiens) (P09038 whole entry, looked up): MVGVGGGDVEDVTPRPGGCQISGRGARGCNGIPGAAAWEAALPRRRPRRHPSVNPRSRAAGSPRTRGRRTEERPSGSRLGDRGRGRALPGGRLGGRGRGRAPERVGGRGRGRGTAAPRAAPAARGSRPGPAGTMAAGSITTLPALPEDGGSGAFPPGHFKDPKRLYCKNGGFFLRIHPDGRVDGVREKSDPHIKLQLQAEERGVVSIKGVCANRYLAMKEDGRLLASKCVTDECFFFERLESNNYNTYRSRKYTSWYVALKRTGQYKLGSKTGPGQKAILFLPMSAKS
Sequence of Concanavalin-A (Canavalia ensiformis) (P02866 whole entry, looked up): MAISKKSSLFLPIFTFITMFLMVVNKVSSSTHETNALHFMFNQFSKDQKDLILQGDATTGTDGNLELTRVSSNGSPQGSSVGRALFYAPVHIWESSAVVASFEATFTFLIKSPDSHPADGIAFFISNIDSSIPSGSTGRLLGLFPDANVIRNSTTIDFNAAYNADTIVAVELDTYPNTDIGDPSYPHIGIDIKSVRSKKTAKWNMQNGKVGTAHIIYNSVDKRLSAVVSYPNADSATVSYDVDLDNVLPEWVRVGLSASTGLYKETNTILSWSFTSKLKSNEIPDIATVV
Sequence of Focal adhesion kinase 1 (Homo sapiens) (Q05397 whole entry, looked up): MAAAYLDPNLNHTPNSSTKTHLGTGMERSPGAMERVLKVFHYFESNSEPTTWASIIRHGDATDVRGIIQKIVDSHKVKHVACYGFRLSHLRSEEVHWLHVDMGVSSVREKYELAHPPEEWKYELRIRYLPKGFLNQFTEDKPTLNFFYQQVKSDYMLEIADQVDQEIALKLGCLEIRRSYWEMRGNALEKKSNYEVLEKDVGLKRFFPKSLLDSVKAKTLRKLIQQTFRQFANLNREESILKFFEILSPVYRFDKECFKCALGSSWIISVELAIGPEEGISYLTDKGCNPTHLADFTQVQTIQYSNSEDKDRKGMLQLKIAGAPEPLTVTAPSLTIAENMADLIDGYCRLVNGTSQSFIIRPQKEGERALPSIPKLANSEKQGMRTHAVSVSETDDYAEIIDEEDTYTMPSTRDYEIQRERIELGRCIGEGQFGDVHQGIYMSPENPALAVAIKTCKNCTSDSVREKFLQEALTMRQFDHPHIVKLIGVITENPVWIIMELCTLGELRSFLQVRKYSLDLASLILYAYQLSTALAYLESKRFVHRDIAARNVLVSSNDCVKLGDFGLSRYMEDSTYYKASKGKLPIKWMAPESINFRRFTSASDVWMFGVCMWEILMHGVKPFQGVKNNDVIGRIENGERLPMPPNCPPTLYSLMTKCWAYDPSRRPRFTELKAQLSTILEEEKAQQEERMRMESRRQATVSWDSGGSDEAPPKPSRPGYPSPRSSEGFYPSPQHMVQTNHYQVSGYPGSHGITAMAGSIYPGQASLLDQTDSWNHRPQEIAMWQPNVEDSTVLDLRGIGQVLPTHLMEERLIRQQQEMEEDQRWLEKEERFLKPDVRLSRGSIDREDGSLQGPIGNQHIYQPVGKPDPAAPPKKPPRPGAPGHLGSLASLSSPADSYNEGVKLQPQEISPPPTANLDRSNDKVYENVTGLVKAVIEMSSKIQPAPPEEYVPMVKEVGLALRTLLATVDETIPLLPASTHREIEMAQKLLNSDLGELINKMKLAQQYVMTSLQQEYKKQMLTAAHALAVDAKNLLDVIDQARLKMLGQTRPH
Sequence of Albumin (Bos taurus) (P02769 whole entry, looked up): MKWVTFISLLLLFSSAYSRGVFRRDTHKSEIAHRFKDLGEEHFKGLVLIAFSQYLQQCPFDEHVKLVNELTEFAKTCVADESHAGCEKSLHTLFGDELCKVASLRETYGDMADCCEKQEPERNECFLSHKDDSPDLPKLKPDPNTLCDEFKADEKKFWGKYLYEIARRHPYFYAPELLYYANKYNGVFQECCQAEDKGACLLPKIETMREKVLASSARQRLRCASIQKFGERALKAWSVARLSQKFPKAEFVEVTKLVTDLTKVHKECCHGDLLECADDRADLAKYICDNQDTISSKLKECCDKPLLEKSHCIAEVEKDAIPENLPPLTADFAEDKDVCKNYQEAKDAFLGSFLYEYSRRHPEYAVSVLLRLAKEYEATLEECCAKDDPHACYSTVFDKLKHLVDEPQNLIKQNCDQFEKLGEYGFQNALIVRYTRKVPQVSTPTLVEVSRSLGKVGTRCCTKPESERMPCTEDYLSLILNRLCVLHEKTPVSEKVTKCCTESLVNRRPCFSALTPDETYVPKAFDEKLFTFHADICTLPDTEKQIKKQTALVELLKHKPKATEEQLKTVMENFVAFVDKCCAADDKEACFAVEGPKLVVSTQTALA

SMILES	composite z-score (Albumin (Bos taurus))	composite Z-score [1]	composite z-score [2]	composite z-score [3]	composite z-score [4]	composite z-score [5]	composite z-score [6]	composite z-score (Sam68 (KHDRBS1))	composite z-score [7]	composite z-score [8]	composite z-score [9]	composite z-score [10]	composite z-score [11]	composite z-score [12]	composite z-score [13]	composite z-score [14]	z-score [15]	composite z-score (Lefty1)	composite z-score [16]	z-score [17]
O=C1[C@@]23C=C(Br)[C@H](C[C@@H]2COC3)[C@]12CO2	-0.742	-0.222 (inactive)	-0.0187	-0.0176	-0.762	0.638	-0.447	-2.61	-0.323	-1.79	-2.07	-3.63	0.406	-2.79	-0.362	-0.829	-0.096	-0.921	-2.06	-0.0914 (inactive)
COCCOC(=O)N1C(=O)[C@@]2(c3cc(C#CC4=CCCCC4)ccc31)[C@H](C(N)=O)[C@H]1C(=O)O[C@H](c3ccccc3)[C@H](c3ccccc3)N1[C@@H]2c1ccc(O)cc1	0.744	-0.158 (inactive)	0.116	0.117	0.433	1.83	0.322	1.3	0.302	1.11	0.753	1.18	0.671	0.958	0.886	0.58	-1.1	0.553	0.686	-1.98 (inactive)
CC(C)N1CC=CC23O[C@@H]4C=CCOC(=O)[C@@H]4[C@H]2C(=O)N(CCCCCO)[C@@H]3C1=O (stereo not given in full)	1.02	-0.194 (inactive)	-0.12	-0.153	0.733	1.64	0.915	-0.135	-0.574	0.823	2.11	-0.01	0.345	-1.86	-0.382	-0.377	-0.178	0.204	0.0322	-3.48 (inactive)
CC(C)=CCCC(C)=CC(O)C1C=CC2C(=O)N(c3ccccc3)C(=O)C2N1Nc1ccc(C(C)C)cc1 (stereo not given)	0.792	0.415 (inactive)	0.282	0.0683	0.465	2.32	-0.519	1.23	-1.01	1.09	0.491	1.22	0.526	0.998	1.12	-0.373	0.0344	0.262	1.03	0.43 (inactive)
C=CCC(OC(C)=O)[C@@H]1[C@@H](N(Cc2ccc(-c3cccc(C(F)(F)F)c3)o2)C(=O)c2cccc3ccccc23)c2cc(OCCCO)ccc2N1C(=O)Cc1ccc2ccccc2c1 (stereo not given in full)	0.426	0.111 (inactive)	-0.0465	-0.102	0.0886	0.58	-0.0395	0.153	0.421	-0.146	0.383	-0.688	0.172	0.702	0.37	-0.129	-0.65	-0.0051	0.178	0.335 (inactive)
COC(=O)C(CC#Cc1ccc2c(c1)[C@]1(C(=O)N2)[C@H](c2ccccc2OCCO)N2[C@H](c3ccccc3)[C@H](c3ccccc3)OC(=O)[C@H]2[C@@H]1C(=O)O)C(=O)OC	0.573	0.0066 (inactive)	0.194	-0.1	0.367	1.7	0.375	1.3	0.132	1.09	1.94	1.16	0.411	0.765	0.206	0.36	0.621	0.284	0.702	-2.37 (inactive)
COC(=O)[C@]1(Cc2ccccc2)N=C(c2ccc(OCCCO)cc2)O[C@@H]1c1ccccc1N=[N+]=[N-]	0.165	-0.181 (inactive)	-0.0391	-0.122	0.279	1.59	0.209	0.3	0.315	0.666	1.15	1.2	0.442	0.863	1.36	1.29	-1.24	0.83	0.464	-4.8 (inactive)
C=CCC(OC(C)=O)[C@@H]1[C@@H](N(Cc2cc3ccccc3o2)C(=O)Cc2ccc(OC)cc2)c2cc(OCCCO)ccc2N1C(=O)c1ccc2ccccc2c1 (stereo not given in full)	0.234	0.39 (inactive)	-0.0485	-0.0652	0.386	0.13	0.16	-0.427	-0.257	-0.439	0.19	-0.491	0.115	-1.19	0.2	-0.568	-0.319	0.128	0.757	0.148 (inactive)
